# Measured values: PubChem BioAssay (NCATS)
# Inconclusive results are not listed. A call without a number means that no potency is given here. The source made the active and inactive calls. Unless noted, the call rests on the fitted dose curve.
# Columns and labels:
# [1] = qHTS for Inhibitors of the Functional Ribonucleoprotein Complex (vRNP) of Lassa (LASV) Arenavirus: LASV Primary Screen - GLuc reporter signal (AID 1347082; calls by dose curve; tested in HEK293 reporter line; further: nearly all actives have a fitted effect of over 60% in size)
# [2] = qHTS for Inhibitors of the Functional Ribonucleoprotein Complex (vRNP) of Lassa (LASV) Arenavirus: Viability assay - alamar blue signal for LASV Primary Screen (AID 1347083; calls by dose curve; tested in HEK293 reporter line; further: nearly all actives have a fitted effect of over 80% in size)
# [3] = qHTS for Inhibitors of the Functional Ribonucleoprotein Complex (vRNP) of Lymphocytic Choriomeningitis Arenaviruses (LCMV): Viability assay - alamar blue signal for LCMV Primary Screen (AID 1347085; calls by dose curve; tested in HEK293 reporter line; further: nearly all actives have a fitted effect of over 80% in size)
# [4] = target: Nucleoprotein (Lymphocytic choriomeningitis virus (strain Armstrong)) (UniProt P09992); assay: qHTS for Inhibitors of the Functional Ribonucleoprotein Complex (vRNP) of Lymphocytic Choriomeningitis Arenaviruses (LCMV): LCMV Primary Screen - GLuc reporter signal (AID 1347086); further: nearly all actives have a fitted effect of over 70% in size
# Potency means the concentration at half of the fitted maximal effect.
# Chain of Nucleoprotein (Lymphocytic choriomeningitis virus (strain Armstrong)) (P09992 whole entry, looked up): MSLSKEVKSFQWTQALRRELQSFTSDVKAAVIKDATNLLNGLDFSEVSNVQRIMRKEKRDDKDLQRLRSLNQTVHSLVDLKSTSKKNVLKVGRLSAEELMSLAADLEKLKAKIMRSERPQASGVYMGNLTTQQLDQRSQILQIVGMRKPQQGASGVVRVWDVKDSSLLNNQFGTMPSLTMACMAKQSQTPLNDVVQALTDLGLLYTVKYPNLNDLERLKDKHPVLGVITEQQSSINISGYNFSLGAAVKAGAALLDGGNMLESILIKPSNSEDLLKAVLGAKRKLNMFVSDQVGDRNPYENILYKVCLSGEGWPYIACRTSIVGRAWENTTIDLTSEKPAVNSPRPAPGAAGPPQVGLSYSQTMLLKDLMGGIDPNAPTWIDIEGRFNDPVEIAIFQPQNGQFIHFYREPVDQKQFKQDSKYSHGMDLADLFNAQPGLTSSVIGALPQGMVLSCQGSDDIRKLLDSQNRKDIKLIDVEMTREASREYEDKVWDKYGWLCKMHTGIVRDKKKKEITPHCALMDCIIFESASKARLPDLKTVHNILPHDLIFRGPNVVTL
Structure (SMILES),Potency [1],Potency [2],Potency [3],Potency [4]
COc1cc2cc(Oc3ccc4ccc(=O)oc4c3)c(=O)oc2cc1OC1OC(COC(=O)CC(C)(O)CC(=O)O)C(O)C(O)C1O (stereo not given),inactive,inactive,inactive,inactive
CCCCCCCCCCCC(=O)OCC,inactive,inactive,inactive,inactive
COc1ccc(CC(C)N)cc1 (stereo not given),inactive,inactive,inactive,inactive
CC(C)N1[N]C(=C2C=c3cc(O)ccc3=N2)c2c(N)ncnc21,2730 nM (active),685 nM (active),1090 nM (active),611 nM (active)
CC(C)NC(=O)NC(C)C,inactive,inactive,inactive,inactive
O=C(O)COc1ccc(Cl)cc1CO,inactive,inactive,inactive,inactive
O=C1CC(c2ccc(O[C@@H]3OC(CO)[C@@H](O)C(O)C3O)cc2)Oc2cc(O)ccc21 (stereo not given in full),inactive,inactive,inactive,inactive
CCCCCCCCO[C@@H]1O[C@H](CO)[C@@H](O)[C@H](O)[C@H]1O,inactive,inactive,inactive,inactive
CC(C)(O)[C@@H]1CC(=O)[C@]2(C)[C@H](CC[C@@]3(C)[C@H](c4ccoc4)OC(=O)[C@H]4O[C@]432)[C@@]1(C)/C=C\C(=O)O,inactive,inactive,inactive,inactive
CCOC(=O)c1c(C)cc(O)cc1O,inactive,inactive,inactive,inactive
O=C(C=CC=Cc1ccc2c(c1)OCO2)N1CCCCC1,inactive,inactive,inactive,inactive
O=CC(O)C1OC(=O)C(O)C1O (stereo not given),inactive,inactive,inactive,inactive
OC[C@H]1O[C@@H](OC[C@H]2O[C@@H](O)[C@H](O)[C@@H](O)[C@@H]2O)[C@H](O)[C@@H](O)[C@@H]1O,inactive,inactive,inactive,inactive
CC(C)=CCC/C(C)=C/COc1c2ccoc2cc2oc(=O)ccc12,inactive,inactive,inactive,inactive
CC(C)C1Oc2cc3oc(=O)ccc3cc2C1=O (stereo not given),inactive,inactive,inactive,inactive
COc1cc(C(=O)O)ccc1O,inactive,inactive,inactive,inactive
CC/C=C\CCOC(C)=O,inactive,inactive,inactive,inactive
Cc1cc(O)c2c(c1O)C(=O)C(O)=C(O)C2=O,inactive,inactive,inactive,inactive
C[C@@]12CCC3[C@@](CCC4[C@@]3(C)CCC[C@@]4(C)C(=O)O)(CC1=O)C2 (stereo not given in full),inactive,inactive,inactive,inactive
C=C[C@@]1(C)CC(=O)[C@]2(O)[C@@]3(C)[C@@H](O)CCC(C)(C)[C@@H]3[C@H](OC(C)=O)[C@H](O)[C@@]2(C)O1,inactive,inactive,inactive,inactive

Structure (SMILES),Potency [1],Potency [2],Potency [3],Potency [4]
COc1ccc([C@@]23Oc4cc(OC)cc(OC)c4[C@]2(O)[C@H](O)[C@H](C(=O)N(C)C)[C@H]3c2ccccc2)cc1,inactive,inactive,inactive,inactive
C1CC[C@H]([C@@]23C[C@H](C[C@H]4CCCN[C@H]42)[C@@H]2CCCCN2C3)NC1,inactive,inactive,inactive,inactive
CC1(C)O[C@@H]2C[C@@H]3[C@H]4C[C@@H](F)C5=CC(=O)C=C[C@]5(C)[C@@]4(F)[C@@H](O)C[C@]3(C)[C@]2(C(=O)CO)O1,inactive,inactive,inactive,inactive
C=O,inactive,inactive,inactive,inactive
Cc1c(O)cccc1C(=O)N[C@@H](CSc1ccccc1)[C@H](O)CN1C[C@H]2CCCC[C@@H]2C[C@@H]1C(=O)NC(C)(C)C,inactive,inactive,inactive,inactive
COc1c(O)ccc2c1-c1c3c(cc4c1C(C2)N(C)CC4)OCO3 (stereo not given),inactive,inactive,inactive,inactive
C=C[C@]1(C)C=C2C(=O)C[C@H]3C(C)(C)CCC[C@]3(C(=O)O)[C@@]2(O)CC1,inactive,inactive,inactive,inactive
COc1cc2c(cc1OC)[C@H]1C(=O)c3ccc4c(c3O[C@H]1CO2)C[C@@H](C(C)(C)O)O4,inactive,inactive,inactive,inactive
CCN1C[C@]2(CO)CC[C@H](OC)[C@@]34C5C[C@H]6[C@H](OC)C5[C@](O)(C[C@H]6OC)[C@@](O)(C(OC)C23)[C@@H]14 (stereo not given in full),inactive,inactive,inactive,inactive
C=CCCCCCCCCCCCC(O)CC(O)COC(C)=O (stereo not given),inactive,inactive,inactive,inactive
O=C(O)[C@H](O)[C@@H](O)C(=O)O,inactive,inactive,inactive,inactive
NCCC[C@H](N)CC(=O)N[C@H]1CNC(=O)[C@H]([C@H]2C[C@H](O)N=C(N)N2)NC(=O)C(=CNC(N)=O)NC(=O)[C@H](CO)NC(=O)[C@H](CO)NC1=O,inactive,inactive,inactive,inactive
C/C=C(/C)C(=O)O[C@@H]1c2c(ccc3ccc(=O)oc23)O[C@@H]1C(C)(C)OC(C)=O,inactive,inactive,inactive,inactive
CCCCCCCCCCCCCC/C(C(=O)O)=C(\C)C(=O)O,inactive,inactive,inactive,inactive
CC1=CC2OC3CC4OC(=O)C=CC=CC(C(C)O)OCC(O)C(C)CC(=O)OCC2(CC1O)C4(C)C31CO1 (stereo not given),inactive,inactive,inactive,inactive
COc1ccc(C[C@H]2c3cc(O)c(OC)cc3CC[N+]2(C)[O-])cc1O (stereo not given in full),inactive,inactive,inactive,inactive
COc1cc2c(cc1O)CC[n+]1cc3c(OC)c(OC)ccc3cc1-2,inactive,inactive,inactive,inactive
COc1cc(C)c(C(=O)Oc2cc(C)c(C(=O)O)c(O)c2C)c(OC)c1C,inactive,inactive,inactive,inactive
CCCCCCCCCC(=O)OCC,inactive,inactive,inactive,inactive
COc1c2c(nc3occc13)C(CC=C(C)C)(OC)C(=O)C=C2 (stereo not given),inactive,inactive,inactive,inactive

Structure (SMILES),Potency [1],Potency [2],Potency [3],Potency [4]
CCOC(=O)C=C[C@H](C[C@@H]1CCNC1=O)NC(=O)[C@@H](CC(=O)[C@@H](NC(=O)c1cc(C)on1)C(C)C)Cc1ccc(F)cc1,inactive,inactive,inactive,inactive
CC(O)C(C)O (stereo not given),inactive,inactive,inactive,inactive
Nc1oc2ccccc2c1C(=O)Cc1ccccc1O[C@@H]1O[C@H](CO)[C@@H](O)[C@H](O)[C@H]1O,inactive,inactive,inactive,inactive
NC1=N[C@H](O)[C@H]2C3O[C@]4(O)O[C@H](C(O)[C@@]2(N1)[C@@H]4O)C3(O)CO (stereo not given in full),inactive,inactive,inactive,inactive
CCOC(=O)[C@H](CCc1ccccc1)N[C@@H](C)C(=O)N1CCCC1C(=O)O (stereo not given in full),inactive,inactive,inactive,inactive
C[C@@H]1C(=O)CC2C(C)(C)CCC[C@]2(C)[C@@]1(O)CCc1ccoc1 (stereo not given in full),inactive,inactive,inactive,inactive
CCCCCC(=O)OCC,inactive,inactive,inactive,inactive
C#CCCC[C@@H]1OC(=O)CNC(=O)C([C@@H](C)CC)NC(=O)[C@@H]2CCCN2C(=O)C([C@@H](C)CC)OC(=O)[C@H](Cc2ccccc2)N(C)C(=O)[C@H](C(C)C)NC(=O)C1(C)C (stereo not given in full),inactive,inactive,inactive,inactive
CC(=O)CCc1ccc(O)cc1,inactive,inactive,inactive,inactive
C[C@@H]1C(=O)O[C@H]2[C@H]1CC[C@@]1(C)C(=O)C=C[C@@](C)(O)[C@H]21,inactive,inactive,inactive,inactive
CCCCCCCCCCCCCCCCCCOS(=O)(=O)O,inactive,inactive,inactive,inactive
CCCCCC/C=C/C=O,inactive,inactive,inactive,inactive
C[C@@H]1C(=O)O[C@@H]2CC34[C@H]5C[C@@H](C(C)(C)C)C36[C@H](OC(=O)[C@@H]6O)OC4(C(=O)O5)[C@@]12O (stereo not given in full),inactive,inactive,inactive,inactive
Cc1cc(O)c2c(c1)C(O)(C1OC(CO)C(O)C(O)C1O)c1cccc(O)c1C2=O (stereo not given),inactive,inactive,inactive,inactive
CCN1CCN(C(=O)N[C@H](C(=O)N[C@@H]2C(=O)N3C(C(=O)O)=C(CSc4nnnn4C)CS[C@@H]23)c2ccc(O)cc2)C(=O)C1=O,inactive,inactive,inactive,inactive
C=C(C)[C@@H]1CC[C@]2(C(=O)O)CC[C@]3(C)C(CCC4[C@@]5(C)CC[C@H](O)C(C)(C)C5CC[C@]43C)C12 (stereo not given in full),inactive,inactive,inactive,inactive
OC[C@H]1O[C@@H](Oc2ccc(O)cc2)[C@H](O)[C@@H](O)[C@H]1O,inactive,inactive,inactive,inactive
NCCC(=O)O,inactive,inactive,inactive,inactive
CC1(C)OC2CC3C4CC(F)C5=CC(=O)C=CC5(C)C4C(O)CC3(C)[C@]2(C(=O)CO)O1 (stereo not given in full),inactive,inactive,inactive,inactive
NC(=O)Nc1ccc(Cl)c(Cl)c1,inactive,inactive,inactive,inactive
